Assays:
Experiment in all cases: thermal shift delta Tm vs DMSO control; higher = stronger stabilization (binding)
Details in all cases: 12.5 µM; protein concentration 2 µM
[1] = system: LOC_OS02G45750-cb003
In short: (§1)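 Heating from 25°C to 95°C at 0.05°C/s, fluorescence was recorded for 19.5 μl wells of 2 μM E. coli-expressed, purified rice kinase domain in 100 mM potassium phosphate pH 7.5, 150 mM NaCl, 10% glycerol and 5 × SYPRO Orange with compound in DMSO. Boltzmann fits gave melting temperatures for this differential scanning fluorimetry assay. The shift reported is the mean of three replicates against the DMSO-only protein.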

[2] = system: LOC_OS02G54510-cb004
In short: as §1

[3] = system: LOC_OS03G04050-cb001
In short: as §1

[4] = system: LOC_OS03G12390-cb001
In short: as §1

[5] = system: LOC_OS03G27990-cb004
In short: as §1

[6] = system: LOC_OS03G50450-cb001
In short: as §1

[7] = system: LOC_OS03G50810-cb003
In short: as §1

[8] = system: LOC_OS04G35114-cb001
In short: as §1

[9] = system: T1, LOC_OS04G38480-cb003
T1 sequence (whole entry): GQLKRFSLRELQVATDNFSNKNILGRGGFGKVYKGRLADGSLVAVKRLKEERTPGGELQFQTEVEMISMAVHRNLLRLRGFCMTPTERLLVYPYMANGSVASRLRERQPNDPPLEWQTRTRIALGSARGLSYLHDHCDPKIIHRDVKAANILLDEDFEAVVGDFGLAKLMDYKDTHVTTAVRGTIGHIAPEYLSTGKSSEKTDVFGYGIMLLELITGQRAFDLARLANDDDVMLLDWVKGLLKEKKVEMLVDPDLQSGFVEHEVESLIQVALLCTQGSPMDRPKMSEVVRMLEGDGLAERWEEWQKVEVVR
In short: as §1

[10] = system: T2, LOC_OS04G41100-cb001
T2 sequence (whole entry): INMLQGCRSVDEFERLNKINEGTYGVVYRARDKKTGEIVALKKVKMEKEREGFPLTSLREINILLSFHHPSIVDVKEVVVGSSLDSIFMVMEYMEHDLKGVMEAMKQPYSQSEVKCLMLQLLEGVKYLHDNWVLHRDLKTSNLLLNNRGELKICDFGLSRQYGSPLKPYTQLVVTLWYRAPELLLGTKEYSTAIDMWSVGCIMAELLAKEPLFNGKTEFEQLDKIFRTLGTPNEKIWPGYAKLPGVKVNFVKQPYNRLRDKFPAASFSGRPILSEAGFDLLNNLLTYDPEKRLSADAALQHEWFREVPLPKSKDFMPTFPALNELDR
In short: as §1
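Further: purified Escherichia coli-expressed rice kinase domain construct.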

SMILES | thermal shift delta Tm [1] [°C] | thermal shift delta Tm [2] [°C] | thermal shift delta Tm [3] [°C] | thermal shift delta Tm [4] [°C] | thermal shift delta Tm [5] [°C] | thermal shift delta Tm [6] [°C] | thermal shift delta Tm [7] [°C] | thermal shift delta Tm [8] [°C] | thermal shift delta Tm [9] [°C] | thermal shift delta Tm [10] [°C]
Cc1ccccc1CN1C2=NCCN2C(=O)C2=C1CCN(Cc1ccccc1)C2 [TIC10 Analogue] | -0.1 | 0.13 | 0.49 | -0.16 | 0.09 | 0.31 | 0.21 | 0.79 | 0.2 | 0.45
OC1CCC(Oc2cccc3cnc(Nc4ccc5nc[nH]c5c4)nc23)CC1 (stereo not given) | 17.1 | 2.66 | 0.39 | 8.52 | 5.39 | 7.93 | 7.28 | 7.42 | 4.8 | 5.03
O=C(NCc1ccccc1)c1csc(Nc2ccncn2)n1 [Thiazovivin] | 0.91 | 0.46 | 0.67 | 1.49 | 0.04 | 0.18 | 0.53 | 1.56 | 0.41 | 0.67
Cc1nc(Nc2cnn(C3CCNCC3)c2)nc2c1N(C)C(=O)c1cc3ccccc3cc1N2C | 2.86 | -0.12 | 0.18 | 1.89 | 0.13 | 0.69 | 0.96 | 1.48 | 1.64 | 0.38
CN1CC(O)C2=C/C(=N/NC(N)=O)C(=O)C=C21 (stereo not given) [Carbazochrome] | 0.38 | 0.29 | 0.65 | 0.05 | 0.64 | 0.96 | 0.41 | -0.02 | 0.38 | 0.2
O=C1Nc2ccc(I)cc2/C1=C/c1cc(Br)c(O)c(Br)c1 | 0 | 1.04 | 0.81 | 6.08 | 2.06 | 1.49 | 4.01 | 1.76 | -0.73 | 0.75
CC(C)c1cnn2c(NCc3ccccc3)cc(NCCCCCCN)nc12 | 0.67 | 0.22 | 0.33 | -0.19 | 0.14 | 0.34 | 0.19 | 0.56 | -0.44 | 0.32
N#CC1(c2ccc(NC(=O)c3cccnc3NCc3ccncc3)cc2)CCCC1 [Apatinib] | 0.45 | 1.36 | 0.07 | -0.19 | 0.11 | 0.69 | 0.22 | 0.72 | 0.83 | 0.11
Cc1[nH]c(/C=C2\C(=O)Nc3ccccc32)c(C)c1CCC(=O)O [Orantinib (TSU-68, SU6668)] | 0 | 2.74 | 0.04 | 9.53 | 0.65 | 5.03 | 0 | 8.78 | 4.57 | 0.53
O=C1NC(=O)C(c2cnc3ccccn23)=C1c1cn2c3c(cc(F)cc13)CN(C(=O)N1CCCCC1)CC2 | 0.77 | 0 | 0.57 | 4.58 | 0.13 | 0.64 | 0.95 | 1.35 | 1.47 | 1.44
Cc1ccc(NC(=O)c2cccc(C(C)(C)C#N)c2)cc1Nc1ccc2ncn(C)c(=O)c2c1 | 1.15 | 1.43 | 0.45 | 0.66 | 0.38 | 0.1 | 0.54 | 0.51 | 0.88 | 0.24
CC(C)NC[C@@H](C(=O)N1CCN(c2ncnc3c2[C@H](C)C[C@H]3O)CC1)c1ccc(Cl)cc1 [Ipatasertib (GDC-0068)] | 0.72 | 0.15 | 0.65 | -0.37 | 0.47 | 1.15 | 0.45 | 0.7 | 1.01 | 0.07
CO[C@@H](C)Cn1c(=O)n(C)c2cnc3ccc(-c4cncc(C(C)(C)O)c4)cc3c21 | 1.57 | 0.18 | 0.72 | 0.09 | 0.68 | 0.89 | 0.67 | 3.42 | 1.29 | 0.38
OC1CCC(Nc2ncc3nc(Nc4c(F)cc(F)cc4F)n([C@H]4CCOC4)c3n2)CC1 (stereo not given in full) [Tanzisertib(CC-930)] | 0.96 | 0.18 | 0.57 | 0.23 | 0.5 | 0.44 | 0.62 | 0.93 | 1.65 | 0.44
O=C(/C=C/c1ccc(O)c(O)c1)c1ccc(O)cc1O [Butein] | 2.94 | 0.39 | 1.9 | 3.8 | 1.75 | 2.26 | 2.72 | 3.66 | 3.43 | 2.09
CN1CCN(S(=O)(=O)c2ccc(-c3cnc(N)c(C(=O)Nc4cccnc4)n3)cc2)CC1 | 3.58 | 0.11 | 0.29 | 1.18 | 0.73 | 0.63 | 0.87 | 2.43 | 1.65 | 0.85
CCCCNc1ncc(-c2ccc(CN3CCOCC3)cn2)c(NC2CCC(O)CC2)n1 (stereo not given) | 13.7 | 0.36 | 0.34 | 2.88 | 1.94 | 1.29 | 5.33 | 7.84 | 3.1 | 0.46
CNC(=O)c1ccccc1Sc1ccc2c(/C=C/c3ccccn3)n[nH]c2c1 [Axitinib] | 4.92 | 0.12 | 0.3 | 0.31 | 0.01 | 0.21 | 0.35 | 2.98 | 0.63 | 0.65
CN1c2ccccc2C(=O)Nc2cnc(Nc3ccc(N4CCC(O)CC4)cc3)nc21 | 5.71 | 2.78 | 0.24 | 2.56 | 1.24 | -0.12 | 2.29 | 3.85 | 3.65 | 0.15
COc1cc(OC)c(C=C2C(=O)Nc3ccccc32)c(OC)c1 | -0.14 | 0.07 | -0.08 | -0.35 | 0.05 | -0.29 | -0.06 | 0.7 | 0.58 | 0.2

SMILES | thermal shift delta Tm [1] [°C] | thermal shift delta Tm [2] [°C] | thermal shift delta Tm [3] [°C] | thermal shift delta Tm [4] [°C] | thermal shift delta Tm [5] [°C] | thermal shift delta Tm [6] [°C] | thermal shift delta Tm [7] [°C] | thermal shift delta Tm [8] [°C] | thermal shift delta Tm [9] [°C] | thermal shift delta Tm [10] [°C]
COc1ccc2[nH]cc(/C=C3\C(=O)Nc4ccc(NC(=O)CCN5CCCCC5)cc43)c2c1 | 4.5 | 0.79 | 0.56 | 1.22 | 1.19 | 0.34 | 3.45 | 5.49 | 2.41 | 0.9
C[C@@H](Nc1cc(F)cc(F)c1)c1cc(C(=O)N(C)C)cc2c(=O)cc(N3CCOCC3)oc12 | -0.34 | -0.01 | 0.03 | 0 | 0.1 | -0.15 | 0.15 | 0.51 | 1.21 | 0.16
Cc1cn(-c2cc(NC(=O)c3ccc(C)c(Nc4nccc(-c5cccnc5)n4)c3)cc(C(F)(F)F)c2)cn1 [Nilotinib (AMN-107)] | 0.19 | 0.17 | 0.37 | 0.05 | 0.02 | 0.23 | 0.16 | -0.37 | 0.3 | 0.57
CCNC(=O)C#Cc1ccc2c(C(=Nc3ccc(CN(C)C)cc3)c3ccccc3)c(O)[nH]c2c1 | 7.14 | 2.44 | -0.2 | 1.25 | 0.99 | 0.07 | 4.57 | 9.15 | 1.25 | 4.14
C=CC(=O)Nc1cccc(Oc2nc(Nc3ccc(N4CCN(C)CC4)cc3)ncc2Cl)c1 | 3.96 | 0.5 | 0.53 | 3.42 | 2.49 | 1.35 | 4.77 | 3.8 | 1.67 | 1.1
Cc1cc(Nc2ncc(Cl)c(Nc3ccccc3S(=O)(=O)C(C)C)n2)c(OC(C)C)cc1C1CCNCC1 [Ceritinib (LDK378)] | 0.68 | 0.09 | 0.7 | 2.72 | 0.52 | 0.56 | 0.58 | 0.66 | 1 | 0.26
C[C@@H](Oc1cc(-n2cnc3ccc(CN4CCN(C)CC4)cc32)sc1C(N)=O)c1ccccc1C(F)(F)F | 0.36 | -0.15 | 0.2 | -0.35 | -0.09 | -0.03 | 0.55 | 2.11 | 0.27 | 0.39
COc1ccc(COc2ccc(Cc3cnc(N)nc3N)cc2OC)cc1 | 0.53 | 0.05 | 0.43 | -0.14 | 0.29 | 0.04 | 0.55 | 0.34 | 1.41 | 0.24
C[C@]1(O)C[C@@H](c2nc(-c3ccc4ccc(-c5ccccc5)nc4c3)c3c(N)nccn32)C1 [Linsitinib (OSI-906)] | 0.76 | 0.75 | 0.57 | 0.37 | 0.12 | 0.28 | 0.6 | 3.89 | 1.28 | 0.85
O=C(O)c1ccc(-c2c[nH]c3ncc(-c4ccccc4)cc23)cc1C1CCCC1 | 1.28 | 0.31 | 0.69 | 0.39 | 0.6 | 1.12 | 0.8 | 2.01 | 4.2 | 0.44
C[C@@H](N)[C@H]1CC[C@H](C(=O)Nc2ccncc2)CC1 | 0.42 | -0.03 | 0.29 | 0.52 | 0.09 | 0.25 | 0.21 | 0.03 | 1.42 | 0.81
COc1ccc(-c2ccc3c(N4CCOCC4)nc(N4C[C@@H](C)O[C@@H](C)C4)nc3n2)cc1CO | 0.16 | -0.13 | -0.03 | 0.03 | 0.02 | -0.08 | -0.07 | 0.21 | 0.34 | 0.27
Cc1cc(Nc2cc(Cl)nc(Oc3ccc([N+](=O)[O-])cc3)n2)n[nH]1 [Autophinib] | 1.3 | 0.33 | 0.63 | 0.34 | 0.56 | 0.75 | 0.7 | 0.47 | 1.06 | 1.26
Cc1ccc(-n2nc(C(C)(C)C)cc2NC(=O)NCc2cc(F)ccc2Oc2ccc3c(cnn3CCO)c2)cc1 [Pexmetinib (ARRY-614)] | 0.81 | 2.56 | 0.65 | 1.05 | 0.31 | 0.02 | 0.36 | 0.41 | 1.51 | 1.43
O=C(Nc1nc2cccc(-c3ccc(CN4CCS(=O)(=O)CC4)cc3)n2n1)C1CC1 [Filgotinib (GLPG0634)] | 1.04 | 0.58 | 0.6 | 0.31 | 0.64 | 1.73 | 0.86 | 1.37 | 1.66 | 0.6
CC(C)CC(=O)Nc1n[nH]c2c1CN(C(=O)C1CCN(C)CC1)C2(C)C | 0.62 | 0.36 | 0.36 | 0.64 | 0.15 | 0.29 | 1.12 | 0.47 | 0.59 | 3.27
CO[C@H]1CC[C@H](N2C(=O)CNc3ncc(-c4ccc(C(C)(C)O)nc4)nc32)CC1 | 0.31 | -0.17 | 0.09 | -0.22 | -0.29 | 0.22 | 0.18 | -0.71 | 1.62 | 0.08
Cc1ccc(F)c(NC(=O)Nc2ccc(-c3cccc4[nH]nc(N)c34)cc2)c1 [Linifanib (ABT-869)] | 0.85 | -0.22 | 0.3 | 3.38 | 1.2 | 0.4 | 0.8 | 2.54 | 0.22 | 1.77
Nc1nc(Nc2ccc(S(N)(=O)=O)cc2)nn1C(=O)c1c(F)cccc1F | 9.34 | 2.82 | -0.19 | 9.07 | 3.59 | 0.97 | 3.42 | 4.58 | 2.97 | 2.3
Nc1cccc(-c2cc3c(Oc4cccc(O)c4)ncnc3[nH]2)c1 | 5.52 | 1.7 | 0.45 | 5.94 | 3.84 | 0.38 | 1.5 | 4.56 | 2.16 | 1.12

Reference: the supplement of paper PMC9694430
